Measurements as given in PubChem BioAssay (NCI).
Compounds without any hit were thinned out: in the full panel of roughly 79,000, 15% have a hit. Cut-off read from the data, not from the text of the source: active = growth inhibition above about 70%; inactive = the rest.

How the values were obtained:
[1] = NCI Yeast Anticancer Drug Screen. Data for the rad50 strain (AID 155);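 note: 0% = growth of vehicle-only cultures of the same strain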; conditions: S. cerevisiae rad50 strain growth inhibition; at 50.0 µM; hits give high values
Method in brief: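 Growth of the mutant yeast was measured after compound exposure and referenced to vehicle-treated cultures.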

[2] = NCI Yeast Anticancer Drug Screen. Data for the mec2-1 strain (AID 157); conditions: S. cerevisiae mec2-1 strain, at 50.0 µM, hits give high values
Method in brief: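 Vehicle-treated cultures served as reference for growth inhibition of compound-exposed mec2-1 yeast.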

[3] = NCI Yeast Anticancer Drug Screen. Data for the sgs1 mgt1 strain (AID 161);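 note: 0% = growth of cultures given vehicle only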; conditions: S. cerevisiae sgs1 mgt1 strain, at 50.0 µM, hits give high values
Method in brief: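 Test agents were incubated with a DNA-repair-mutant yeast strain. Growth was then read and compared against vehicle-treated controls.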

[4] = NCI Yeast Anticancer Drug Screen. Data for the cln2 rad14 strain (AID 165);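 note: 0% = growth equal to vehicle treated cultures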; conditions: S. cerevisiae cln2 rad14 strain, at 50.0 µM, hits give high values
Method in brief: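 Each compound was tested on cln2 rad14 yeast. Inhibition of growth was calculated against vehicle-exposed controls.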

[5] = NCI Yeast Anticancer Drug Screen. Data for the bub3 strain (AID 167); conditions: S. cerevisiae bub3 mutant strain, at 50.0 µM, hits give high values
Method in brief: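 Whole-cell yeast assay. The mutant strain was incubated with compounds, and growth inhibition was determined by comparison with vehicle-treated cells.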

[6] = NCI Yeast Anticancer Drug Screen. Data for the mlh1 rad18 strain (AID 175); conditions: S. cerevisiae mlh1 rad18 strain growth inhibition; at 50.0 µM; hits give high values
Method in brief: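 Vehicle-treated cultures served as the reference for growth inhibition in a yeast strain carrying DNA damage repair alterations exposed to each compound.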

Measured: growth inhibition

N#Cc1ccccc1OCCCCCCCCCCOc1ccccc1C#N
inactive: [1] -2.8% | [2] -4.15% | [3] -19.6% | [4] 31.4% | [5] -1% | [6] 3.8%

O=C1c2ccccc2CN1c1ccccc1
inactive: [1] -23% | [2] -25.6% | [3] -3.25% | [4] 6.45% | [5] -7.5% | [6] -2.7%

Oc1cccc(N=Cc2ccccc2O)c1
inactive: [1] 4.3% | [2] -4.85% | [3] 0.15% | [4] -18.8% | [5] -5.15% | [6] 0.15%

CC(=O)NC1CCC(Cc2ccccc2)CC1 (stereo unspecified)
inactive: [1] 6.2% | [2] -7.65% | [3] -11.3% | [4] -93.3% | [5] -22.3% | [6] -3.9%

CC(=O)OCC1OC(n2cccnc2=O)C(OC(C)=O)C1OC(C)=O (stereo unspecified)
inactive: [1] -0.55% | [2] 2.75% | [3] 2.25% | [4] 7.8% | [5] 8.7% | [6] 0.9%

C=C1CCC/C(=N\Nc2ccc([N+](=O)[O-])cc2[N+](=O)[O-])C12CCCC2
inactive: [1] -2.45% | [2] 3.45% | [3] -4.65% | [4] -11.6% | [5] 1.15% | [6] -1.35%

CN(C)c1ccc(C(=N)c2ccc(N(C)C)cc2)cc1
inactive: [1] -3.85% | [2] 4.9% | [3] -6% | [4] -35.5% | [5] 5.45% | [6] -0.15%

CNC(=S)NC
inactive: [1] 11.9% | [2] 11.1% | [3] 13.4% | [4] -51.1% | [5] 0.2% | [6] -13.8%

Cc1cc(Br)ccc1N=c1scc(-c2ccc(Cl)cc2)n1C
inactive: [1] -22.2% | [2] -27.6% | [3] 4.45% | [4] 0.1% | [5] 16.1% | [6] 15.1%

C=C(C)C(=O)OCC(CC)(COC(=O)C(=C)C)COC(=O)C(=C)C
inactive: [1] -9.25% | [2] -19.6% | [3] 8.35% | [4] -2.05% | [5] 18.6% | [6] 0%

O=C(/C=C/c1ccccc1)Cc1nc2nnc(NC(=O)Nc3ccc(Cl)cc3)n2[nH]c1=O
inactive: [1] -9.15% | [2] 1.85% | [3] 1.5% | [4] -8.05% | [5] 6.15% | [6] 4.65%

Nc1c(Cl)ncnc1Cl
inactive: [1] -13.8% | [2] 8.3% | [3] -16.4% | [4] -0.65% | [5] 19.7% | [6] -39.7%

Cc1ccc(N2C(=O)CNC2=O)cc1
inactive: [1] -10.3% | [2] -5% | [3] -7.8% | [4] -27.2% | [5] 1.2% | [6] -6.45%

C/C(CC(C)C)=N/NC(N)=S
inactive: [1] 14.9% | [2] 0.7% | [3] 1.35% | [4] -23.1% | [5] 32.6% | [6] 30.4%

O=[N+]([O-])c1ccc(C(O)(C#CCN2CCCC2)c2ccccc2)cc1 (stereo unspecified)
inactive: [1] 20.5% | [2] 11.9% | [3] -24.1% | [4] 10.2% | [5] 3.5% | [6] 12.7%

O=S1(=O)C2CCCCCC2(N2CCOCC2)C1C1CCCCC1 (stereo unspecified)
inactive: [1] 16.7% | [2] 22.4% | [3] -0.45% | [4] 25.4% | [5] 6% | [6] 15.1%

CC(=O)OC1CCC2(C)C(CCC3C2CCC2(C)C(C(C)C(=O)O)CCC32)C1 (stereo unspecified)
inactive: [1] -10.7% | [2] 1.85% | [3] 1.45% | [4] 10.8% | [5] -3.6% | [6] 3.9%

CCN1C(=O)C(=O)C(CC)(CC)C1=O
inactive: [1] -8.4% | [2] -1.75% | [3] -7% | [4] -8.25% | [5] 0.85% | [6] -13.6%

O=C1c2ccccc2CN1c1ccc(O)cc1
inactive: [1] 5.65% | [2] 1.5% | [3] -14.8% | [4] 20.9% | [5] -1.2% | [6] 16.9%

CC1(C)OC2COC(c3[nH]nc(C(N)=O)c3C(=O)N=[N+]=[N-])C2O1 (stereo unspecified)
inactive: [1] -11.3% | [2] -1.35% | [3] -12.1% | [4] 4.35% | [5] 7.85% | [6] -9.95%

O=C(OCc1ccccc1)c1ccccc1
inactive: [1] 18.9% | [2] 3.05% | [3] 10.8% | [4] -13.3% | [5] 28.1% | [6] 51.9%

CC(=O)NC(CCCCNC(=O)OCc1ccccc1)C(=O)O (stereo unspecified)
inactive: [1] -22.9% | [2] -12.9% | [3] -22.6% | [4] 11.9% | [5] -12.8% | [6] -32.8%

Cc1ccc(S(=O)(=O)OCCN(CCO)c2cn(C(c3ccccc3)(c3ccccc3)c3ccccc3)c(=O)n(C(c3ccccc3)(c3ccccc3)c3ccccc3)c2=O)cc1
inactive: [1] -2.1% | [2] 17.8% | [3] 3.7% | [4] -6.8% | [5] -4.3% | [6] 24.3%

CC(C)(Cc1ccc([N+](=O)[O-])cc1)[N+](=O)[O-]
inactive: [1] 7.95% | [2] 11.3% | [3] 4.3% | [4] -7.55% | [5] 12.4% | [6] -0.05%

Cn1c(C(N)=O)cc(=O)n1-c1ccc([N+](=O)[O-])cc1
inactive: [1] 6.35% | [2] 18.7% | [3] 4.45% | [4] 3.8% | [5] -6% | [6] 0.35%

NCCN1CCOCC1
inactive: [1] 7.95% | [2] -3% | [3] -11.9% | [4] 3.45% | [5] -5.25% | [6] 7.8%

CCCCCCCCCCCCCCCCC[CH2][Sn]([Cl])([CH2]CCCCCCCCCCCCCCCCC)[CH2]CCCCCCCCCCCCCCCCC
inactive: [1] 9.15% | [2] -1.2% | [3] -16.7% | [4] -2.55% | [5] -2.1% | [6] -13.7%

CCOC(=O)C1=C(C(=O)c2ccc(OC)cc2)C(c2cccc([N+](=O)[O-])c2)C(C(=O)c2ccc(OC)cc2)=C(C(=O)OCC)N1
inactive: [1] -30.8% | [2] -1.6% | [3] -2.5% | [4] -2.85% | [5] -6.45% | [6] 2%

COc1ccc(-c2c(C(=O)O)cc(O)c3cc(OC)c(OC)cc23)cc1OC
inactive: [1] 6.4% | [2] -2.9% | [3] 5% | [4] 26.4% | [5] 3.3% | [6] -0.75%

O=C(/C=C/c1cccs1)c1ccc(C(=O)/C=C/c2cccs2)cc1
inactive: [1] -32.6% | [2] -46.4% | [3] -18% | [4] 11.2% | [5] -3.5% | [6] -31.9%

CC(=O)OCC(C)Cc1ccccc1 (stereo unspecified)
inactive: [1] 6.35% | [2] 13.8% | [3] -0.25% | [4] 8.2% | [5] 1.9% | [6] -2.25%

CC(C)OC(CCC#N)c1ccccc1 (stereo unspecified)
inactive: [1] -20.1% | [2] -48.6% | [3] -33.3% | [4] -8.3% | [5] -32.9% | [6] -34.1%

O=C1OC(c2ccccc2)N(C(=O)c2ccccc2)C1Cc1ccc(OCc2ccccc2)cc1 (stereo unspecified)
inactive: [1] -30.5% | [2] -6.4% | [3] -5.65% | [4] -13.7% | [5] 0.95% | [6] 5.75%

Cc1ncc([N+](=O)[O-])n1CCNC(=O)CCCCCn1ccnc1[N+](=O)[O-]
inactive: [1] 3.1% | [2] -4.05% | [3] -9.45% | [4] 19.7% | [5] -6.15% | [6] -35.2%

Cn1c(N)c(N=O)c(=O)n(C)c1=O
inactive: [1] -28.9% | [2] -18.8% | [3] -1.6% | [4] -12.8% | [5] -5.65% | [6] -9.9%

Cn1c2ccccc2c2c3ccc[n+](C)c3ccc21
inactive: [1] 8% | [2] -2.9% | [3] 8.7% | [4] -57.5% | [5] -0.1% | [6] 2.1%

CC1CCC(OC(=O)Cc2ccccc2)CC1 (stereo unspecified)
inactive: [1] 26.7% | [2] 18% | [3] 9.55% | [4] -15.1% | [5] 18.5% | [6] 24.6%

NC(=O)Nc1ccc2[nH]c(=O)c3ccccc3c2c1
inactive: [1] 7.4% | [2] -3.35% | [3] 17.2% | [4] 0.6% | [5] -7.15% | [6] 1.45%

O=S(=O)(O)c1ccc2cc(O)ccc2c1
inactive: [1] 35.7% | [2] 14.6% | [3] 13.8% | [4] 14.5% | [5] 20.8% | [6] 28.4%

COC(=O)C1c2ccccc2CC(=O)N1NC(=O)c1ccccc1 (stereo unspecified)
inactive: [1] -7.7% | [2] -2.95% | [3] -17.1% | [4] 4.5% | [5] 3.65% | [6] 16.6%

CC(C)CCc1ccc2ccc3cccc4ccc1c2c34
inactive: [1] -17.6% | [2] 3.55% | [3] -1.15% | [4] -26.3% | [5] -0.85% | [6] -8.1%
